Reference: PubChem BioAssay (NCI)
About 83,000 compounds went through this panel and 20% of them were active in at least one assay; those are over-represented in the sample as a whole.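 Single-dose data. Exposure time 48 hours. Values below 10 considered active.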 Active and inactive are the calls of the source.

Legend:
Assay in all cases: NCI-60 one-dose screen, 48 h (100 = growth as untreated, 0 = no growth, -100 = all killed)
[1] = system: NCI-H23 lung; settings: 10 µM unless noted
[2] = system: NCI-H226 lung; settings: 10 µM unless noted
[3] = system: NCI-H322M lung; settings: 10 µM unless noted
[4] = system: HOP-62 NSCLC; settings: 10 µM unless noted
[5] = system: NCI-H460 lung; settings: 10 µM unless noted
[6] = system: HOP-92 NSCLC; settings: 10 µM unless noted
[7] = system: A549/ATCC NSCLC; settings: 10 µM unless noted
[8] = system: COLO 205 colon; settings: 10 µM unless noted
[9] = system: 786-0 renal; settings: 10 µM unless noted
[10] = system: NCI-H522 lung; settings: 10 µM

Measured: growth

FC(F)(F)c1cc(-c2nnc3n2N=C(N2CCCC2)CS3)cc(C(F)(F)F)c1
inactive: [1] 62.7% | [2] 58.4% | [3] 99% | [4] 37.7% | [5] 58.1% | [6] 37.4% | [7] 60.4% | [8] 98.1%

O=c1sc2ncnc3ncn1c32
inactive: [1] 66.1% | [2] 61.4% | [3] 77.9% | [4] 41.8% | [6] 50% | [7] 104% | [9] 34.6% | [8] 83.5%

O=C1/C(=C/c2ccccc2O)C(=S)SN1Cc1ccco1
inactive: [1] 105% | [2] 103% | [3] 90.3% | [4] 92.7% | [6] 97.7% | [10] 83.2% | [9] 103% | [8] 113%

OCc1n(Cc2ccc3ccccc3c2)cc[n+]1Cc1ccc2ccccc2c1
active: [6] -2.81%
inactive: [1] 67.7% | [2] 61.6% | [3] 78.9% | [4] 75% | [7] 68.6% | [9] 80.1% | [8] 23.1%

CCCCCCCC[Si](OCC)(OCC)OCC
inactive: [1] 98.2% | [2] 96.1% | [3] 103% | [4] 101% | [6] 88.8% | [7] 102% | [9] 99.3% | [8] 108%

COc1ccc(N2CCN(CC(=O)N3CCN(c4nnc(-c5ccccc5)c(-c5ccccc5)n4)CC3)CC2)cc1
inactive: [1] 46.8% | [2] 46.2% | [3] 78.2% | [4] 64.7% | [6] 39% | [7] 14.8% | [9] 27% | [8] 47.9%

CC[N+](CCCCCCCCCC[N+](CC)(c1ccccn1)c1ccccn1)(c1ccccn1)c1ccccn1
active: [1] 1.17% | [3] -15.8% | [6] -22.5% | [7] 1.29% | [8] -80%
inactive: [2] 33.2% | [4] 10.7% | [9] 34.5%

CN1CCN(CCCOc2ccc3ncnc(Nc4ccc(OCc5cccc(F)c5)c(Cl)c4)c3c2)CC1
active: [3] -9.88% | [10] -43.4% | [9] -86.6% | [8] -46.5%
inactive: [1] 54.9% | [2] 88.8% | [4] 19.7% | [6] 35%

OCCCc1n(Cc2ccc3ccccc3c2)c2ccccc2[n+]1Cc1ccc2ccccc2c1
inactive: [1] 19% | [2] 48.5% | [3] 49.9% | [4] 37.5% | [7] 68.4% | [9] 36%
active: [6] -24.3% | [8] -58.9%

C=C1CC[C@@H]2[C@](C)(COC(C)=O)[C@H](OC(C)=O)CC[C@@]2(C)[C@@H]1CC(NCc1ccccc1)C1=CCOC1=O (stereo partly drawn)
inactive: [1] 57.4% | [2] 11.4% | [3] 77% | [4] 89% | [6] 41.7% | [7] 49.2% | [9] 71.4% | [8] 45.6%

COP(=O)(OC)C(c1ccccc1)(c1ccccc1)c1ccccc1
inactive: [1] 104% | [2] 83.8% | [3] 95.4% | [4] 93.8% | [6] 62.8% | [7] 74.5% | [9] 93.3% | [8] 103%

CN1CCN(c2nc3scc(-c4ccccc4)c3c(=O)[nH]2)CC1
inactive: [1] 100% | [2] 98.6% | [3] 90.3% | [4] 103% | [6] 98.5% | [7] 99% | [9] 98.3% | [8] 99%

O=C(N/N=C/c1cccc(O)c1)c1ccc(C(F)(F)F)nc1Nc1cccc(C(F)(F)F)c1
inactive: [1] 13.4% | [2] 12.6%
active: [3] -6.79% | [4] -32.9% | [6] -28.4% | [10] -7.57% | [9] -13.8% | [8] -0.875%

O[N+]1=CC=CCC1=S.On1ccccc1=S.[Zn]
active: [1] -53.1% | [2] -85.9% | [3] -87.3% | [4] -86.8% | [6] -64.5% | [10] -92.4% | [9] -74.2% | [8] -74.9%

Cn1ccnc1C(=O)/C=C/c1ccc(C(=O)Nc2nc3ccccc3[nH]2)cc1
inactive: [1] 23.3% | [2] 82.4% | [3] 43.8% | [4] 34.1% | [6] 52.8% | [10] 58.6% | [9] 23.6% | [8] 55.1%

Nc1ccc2c(c1)Cc1cc(Cl)c(Cl)cc1-2
inactive: [1] 68.1% | [2] 92.3% | [3] 60.5% | [4] 86.5% | [6] 67.8% | [7] 59.1% | [9] 59.7% | [8] 85.1%
